SMILES strings stand for the structures. Among all 5,400 compounds or so, about 190 (3.5%) showed an effect of 50% or more. The full list was thinned out, with strong results kept by preference.

The test system of the test is Vero-E6. Kind of test: primary screen, phospholipidosis by LipidTOX staining; higher = more effect of the substance. Conditions: 10 µM. The method in brief: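 Drug-induced phospholipidosis detected with HCS LipidTOX Red reagent in Vero-E6 cells. Compounds tested at 10 μM, with amiodarone (10 μM) as positive control and DMSO (0.1 v/v %) as vehicle.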
As for `C[C@@H]1CN(CC(=O)Nc2ccc3c(c2)Cc2cccc(-c4cc(=O)cc(N5CCOCC5)o4)c2S3)C[C@H](C)O1`, the result_ITMP was 4.24%.

In the case of `CC[C@@]1(C2O[C@@H](C3O[C@@](O)(CO)[C@H](C)C[C@@H]3C)C[C@@H]2C)CC[C@H]([C@]2(C)CCC3(C[C@H](O)[C@@H](C)[C@@H]([C@H](C)[C@@H](OC)[C@H](C)C(=O)[O-])O3)O2)O1` (stereo partly shown), the result_ITMP was -2.43%.

Regarding `C[C@]12C=CC(=O)C=C1CCC1C2[C@@H](O)C[C@@]2(C)C1CC[C@]2(O)C(=O)COP(=O)([O-])[O-]` (stereo partly shown), the result_ITMP is -4.14%.

As for `CSc1ccc([C@H]2CN3CCC[C@H]3c3ccccc32)cc1` (racemic), the result_ITMP is on record as 14.1%.

Regarding `COc1cc(NC(C)CCCN)c2ncccc2c1` (stereo not shown), the result_ITMP is recorded as 1.37%.

With `Cc1cnc(Nc2ccc(N3CCN(C)CC3)cc2)nc1Nc1cccc(S(=O)(=O)NC(C)(C)C)c1`, the result_ITMP came out at 21.8%.

With `O=C(O)C[CH2][Ge](=[O])[O][Ge](=[O])[CH2]CC(=O)O`, the result_ITMP is -3.6%.

Turning to `C=CC(=O)Nc1cc2c(Nc3ccc(F)c(Cl)c3)ncnc2cc1OCCCN1CCOCC1`, the result_ITMP was found to be 4.03%.

Turning to `CN1CCN(C(=O)CN[C@@H]2C[C@H]2c2ccc(OCc3ccccc3)cc2)CC1`, the result_ITMP is listed as 87.7%.

As for `CC[C@]12C=CCN3CC[C@@]4(c5cc([C@@]6(C(=O)OC)C[C@H]7C[C@@H](C(C)(F)F)CN(Cc8c6[nH]c6ccccc86)C7)c(OC)cc5N(C)[C@H]4[C@@](O)(C(=O)OC)[C@@H]1OC(C)=O)[C@@H]32`, the result_ITMP is 49.7%.

Take `CC(CN1c2ccccc2Sc2ccccc21)N(C)C` (stereo not shown): the result_ITMP turned out to be 55.4%.

In the case of `Cc1cc(-c2ccccc2)nnc1NCCN1CCOCC1`, the result_ITMP was -1.84%.

As to `COc1cc(C(=O)OCCCN2CCCN(CCCOC(=O)c3cc(OC)c(OC)c(OC)c3)CC2)cc(OC)c1OC`, the result_ITMP is given as 58.7%.

In the case of `Cn1cc(-c2ccc3ncc(Cc4ccc5ncccc5c4)n3n2)cn1`, the result_ITMP was 3.96%.

For `OC(CN1CCNCC1)Cn1c2ccc(Br)cc2c2cc(Br)ccc21` (stereo not shown), the result_ITMP is recorded as 123%.

On to `COc1cc(OC)cc(N(CCNC(C)C)c2ccc3ncc(-c4cnn(C)c4)nc3c2)c1`, for which the result_ITMP was determined as 55.2%.

In the case of `c1ccc2nc(N3CCNCC3)ccc2c1`, the result_ITMP is 9.23%.

Regarding `CCN1CCN(C(=O)NC(C(=O)N[C@@H]2C(=O)N3[C@@H]2SC(C)(C)[C@@H]3C(=O)[O-])c2ccccc2)C(=O)C1=O` (stereo partly shown), the result_ITMP is reported as -2.05%.

For the compound `c1ccc(CC(c2ccccc2)N2CCCCC2)cc1` (racemic), the result_ITMP was 6.03%.

For `COc1ccc2c(c1)N(C[C@H](C)CN(C)C)c1ccccc1S2`, the result_ITMP was 53%.

`COC(=O)/C=C/C(=O)N[C@@H]1CC[C@@]2(O)C3Cc4ccc(O)c5c4[C@@]2(CCN3CC2CC2)[C@H]1O5`: the result_ITMP is listed as -2%.

With `CCCCOc1ccc(C(=O)CCN2CCCCC2)cc1`, the result_ITMP is listed as 4.72%.

Turning to `C/N=C(/NS(=O)(=O)c1ccc(Cl)cc1)N1CC(c2ccccc2)C(c2ccc(Cl)cc2)=N1` (racemic), the result_ITMP was -1.59%.

As for `COc1cc(N2CCC(N3CCN(C)CC3)CC2)ccc1Nc1ncc(Cl)c(Nc2ccccc2P(C)(C)=O)n1`, the result_ITMP came to -0.55%.

As to `CCN(CCO)CCCC(C)Nc1ccnc2cc(Cl)ccc12` (stereo not shown), the result_ITMP is on record as 1.54%.

Regarding `NC1C[C@H]1c1ccccc1` (stereo partly shown), the result_ITMP is -1.26%.

As for `Cn1nnnc1SCC1=C(C(=O)[O-])N2C(=O)[C@@H](NC(=O)[C@H](O)c3ccccc3)[C@H]2SC1`, the result_ITMP is recorded as -1.4%.

Turning to `OC[C@@H](O)C(O[C@@H]1O[C@H](CO)[C@H](O)[C@H](O)[C@H]1O)[C@H](O)[C@@H](O)CO` (stereo partly shown), the result_ITMP is given as -8.28%.

In the case of `Cc1ccc(Cl)c(Nc2ccccc2C(=O)[O-])c1Cl`, the result_ITMP came to -2.49%.

Consider `COc1ccccc1N1CCN(CCCCNC(=O)c2ccc(-c3ccc(C(C)=O)cc3)cc2)CC1`, for which the result_ITMP came to 6.35%.

Regarding `CN(C)CCCCC(=O)Nc1ccc(NC(=S)NC(=O)c2ccc(C(C)(C)C)cc2)cc1`, the result_ITMP is 147%.

Consider `O=C(NN1C(=O)[C@@H]2[C@@H]3C=C[C@@H]([C@H]4C[C@@H]34)[C@@H]2C1=O)c1ccc(C(F)(F)F)cc1`, for which the result_ITMP is listed as -0.89%.

As for `CNCCC(Oc1ccccc1OC)c1ccccc1` (stereo not shown), the result_ITMP is recorded as 13%.

On to `OCCN1CCN(CC/C=C2/c3ccccc3Sc3ccc(C(F)(F)F)cc32)CC1`, for which the result_ITMP is 83.6%.

For `Cc1ccc2nc(N)nc(O)c2c1Sc1ccncc1`, the result_ITMP is listed as 3.27%.

`C[C@@H]1CC[C@H]2C(C)(C)[C@H]3C[C@@]12CC[C@@]3(C)O`: the result_ITMP is 4.78%.

In the case of `NC1CCN(c2cccc(Cl)n2)CC1`, the result_ITMP was determined as 6.27%.

As for `CN1CCC(OC(c2ccccc2)c2ccccc2)CC1`, the result_ITMP is listed as 26.1%.

Turning to `C[N+]1([O-])[C@@H]2C[C@@H](OC(=O)[C@H](CO)c3ccccc3)C[C@H]1[C@@H]1O[C@@H]12` (stereo partly shown), the result_ITMP worked out at -4.04%.

In the case of `C[C@H]1Oc2cc(cnc2N)-c2c(nn(C)c2C#N)CN(C)C(=O)c2ccc(F)cc21` [R4A_0001637_001 / SPE_A23124853], the result_ITMP worked out at -7.18%.

Regarding `O=C([O-])C1=C(CSc2nnnn2CS(=O)(=O)[O-])CS[C@@H]2[C@H](NC(=O)[C@H](O)c3ccccc3)C(=O)N12`, the result_ITMP is recorded as 0.51%.

Turning to `O=C([O-])C(=O)[O-].[NH-][C@@H]1CCCC[C@H]1[NH-].[Pt+4]`, the result_ITMP is on record as 22.9%.

For the compound `CCn1c(-c2ccc(Cl)cc2)n[nH]c1=O`, the result_ITMP was -4.76%.

As for `O=C1[N-]C(=O)C(c2ccccc2)(c2ccccc2)N1`, the result_ITMP was -1.89%.

With `C[CH2][Hg][S]c1ccccc1C(=O)[O-]`, the result_ITMP is recorded as 6.82%.

On to `CC(COc1ccccc1Cc1ccccc1)N1CCCCC1` (stereo not shown), for which the result_ITMP was determined as 72%.

Consider `COc1cccc(CN2C[Si](C)(C)O[Si](C)(C)C2)c1`, for which the result_ITMP amounted to -1.81%.

Turning to `CC(=O)N[C@H]1[C@H]([C@H](O)[C@H](O)CO)OC(C(=O)O)=C[C@@H]1NC(=N)N`, the result_ITMP is -15.8%.

Take `CCCCCC(O)CCCC(=O)[O-]` (stereo not shown): the result_ITMP is -2.69%.

On to `CC(=O)NCCc1c[nH]c2ccccc12`, for which the result_ITMP is listed as -3.74%.

On to `CCCCCCCCCCCCCCCC(=O)OC[C@@H](NC(=O)C(Cl)Cl)[C@H](O)c1ccc([N+](=O)[O-])cc1`, for which the result_ITMP was -1.35%.

On to `C=CCn1c(=O)c2cnc(Nc3ccc(N4CCN(C)CC4)cc3)nc2n1-c1cccc(C(C)(C)O)n1`, for which the result_ITMP was 32.4%.

Source of the values: PMC13083723 (Patterns, 2026).
